Hits are enriched below; roughly 4% of the tested compounds scored in any of these assays.
697 NFkB inh – inhibitors of PMA/ionomycin-induced NF-kB reporter, 697 cells, primary screen, B-cell NF-kB inhibitor project, cell-based, luminescence, uHTS; 697 B-cell NF-kB luciferase reporter, 16 h; 330,000 compounds, 0.33% hits; inhibition, % at 4 µM; in the data active = inhibition above about 35%
Gli-Sufu antag – Gli-Sufu pathway antagonists, primary screen, luciferase luminescence, Sufu-KO-LIGHT cells, uHTS. 340,000 compounds, 0.74% hits. Sufu-KO-LIGHT fibroblasts, Gli luciferase reporter luminescence. inhibition, % at 5 µM;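 active = inhibition above about 55%, limit read from the data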;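 note: 0% = DMSO-treated cells and 100% = wells with medium but no cells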
Jurkat NFkB inh – inhibitors of induced NF-kB luciferase reporter, primary screen, TCR NF-kB activation inhibitor project, cell-based, luminescence, uHTS; inhibition, % at 4 µM; 330,000 compounds, 0.53% hits; Jurkat, PMA/ionomycin-induced NF-kB luciferase reporter; in the data active = inhibition above about 50%
Mdm2-MdmX inh – inhibitors of human Mdm2-MdmX association, primary screen, cell-based, luminescence, split luciferase, SaOS-2, uHTS. SaOS-2 split-luciferase Mdm2/MdmX complementation. inhibition, % at 8 µM. 330,000 compounds, 3% hits;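 active = inhibition of at least 50% at 8 µM in the primary screen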
Beta cell apopt – inhibitors of cytokine-induced beta cell apoptosis, primary screen, luminescence; INS-1E cytokine-induced death, ATP luminescence, 48 h; percent of positive-control rescue, neutral wells zero; protection from apoptosis, % (test concentration not listed); 300,000 compounds, 0.8% hits; AID 435005, 2010;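 active = Every replicate reaches about 75%, or at least half do and their mean reaches it too, limit read from the data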;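 note: 0% = cytokine-treated negative control wells and 100% = positive control rescue; higher means more ATP so stronger rescue from cytokine killing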
Mdm2 MdmX conf – Mdm2-MdmX complex disruptors, retested hits, confirmation, luminescence, single concentration. shares compounds with Mdm2-MdmX inh. Mdm2-MdmX binding, luminescent assay. inhibition, % at 8 µM. 10,000 compounds, 55% hits; in the data active = inhibition above about 40%
Full FLuc ctr – full-length luciferase signal inhibition, confirmation, counter-screen for Mdm2/MdmX interaction inhibitor project, cell-based, single concentration, SaOS-2; shares compounds with Mdm2-MdmX inh; SaOS-2 full-length luciferase counterscreen, luminescence; inhibition, % at 8 µM; 6,200 compounds, 77% hits; AID 504607, 2011;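 active = mean inhibition at 8 µM reaching about 37%, which flags the compound as non-specific, limit read from the data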;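 note: p53-null SaOS-2 cells with luciferase driven by a doxycycline-inducible promoter; compound on cells about two nights before reading with doxycycline added after day one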
Active calls of the source: *; . = no result shown.

SMILES	697 NFkB inh	Gli-Sufu antag	Jurkat NFkB inh	Mdm2-MdmX inh	Beta cell apopt	Mdm2 MdmX conf	Full FLuc ctr
O=C1CC2C(=O)NCCN2C(=NC(=O)c2ccc(Cl)cc2)N1 (centres undefined)	2	1	-10	19	-6	.	.
COc1ccc(NC(=O)CSc2nc3c(sc4ccccc43)c(=O)n2CCCN2CCCC2)cc1	-1	12	15	98*	-3	70*	23
COc1cc(C(=O)OCc2cc(=O)oc3c(C)c(C)ccc23)ccc1OC(F)F	4	-29	11	60*	7	12	.
Cc1cc(C)cc(NC(=O)COC(=O)Cc2ccccc2F)c1	-3	-9	9	9	.	.	.
COc1ccc(C2c3ccc4ccccc4c3Oc3ncn(CCCO)c(=N)c32)cc1OC (centres undefined)	-11	0	37	78*	7	71*	48*
COc1cc(/C=N/n2cnc3scc(-c4cccs4)c3c2=O)cc(OC)c1OC	-60	19	32	61*	8	36	.
O=C1c2cccc3c([N+](=O)[O-])ccc(c23)C(=O)N1c1ccc(Cl)cn1	-10	6	5	100*	29	100*	54*
CN1Cc2c(N3CCOCC3)nc3sc(C(=O)c4ccccc4)c(N)c3c2CC1(C)C	-30	-1	7	59*	0	24	.
CC(C)(C)C(=O)NC(=S)Nc1cc(C(F)(F)F)ccc1N1CCOCC1	18	-3	8	7	-4	.	.
COc1cccc(CNCc2ccc(OC)cc2OC)c1	-1	19	4	5	.	.	.
Nc1ccc(C(=O)n2c3ccccc3c3ccccc32)cc1	27	8	45	60*	10	57*	63*
CC(C(=O)Nc1ccc(C#N)cc1)N(C)CC(=O)N(C)c1c(N)n(Cc2ccccc2)c(=O)[nH]c1=O (centres undefined)	-2	-2	-1	38	-1	.	.
C=CC[C@@H](CC(=O)NCCO)C(=O)N[C@@H](C)COC(=O)[C@@H](CC=C)Cc1ccc(F)cc1	4	-1	-2	-16	12	.	.
NCC(c1ccccc1Cl)c1c[nH]c2ccccc12 (centres undefined)	-2	12	0	41	0	.	.
Cc1ccc(SCC(=O)NC2CCCCCC2)cc1	-28	-19	-45	-15	.	.	.
Cc1ccnc(NC(=O)CSc2nnc3c(n2)[nH]c2ccccc23)c1	-28	.	-18	55*	-19	56*	99*
O=C(Nc1ccccc1C(=O)NC(Cc1ccccc1)C(=O)NC1CCCCCC1)c1ccccc1 (centres undefined)	7	1	-6	62*	16	-1	.
NCC12CC3CC(C1)CC(c1ccc(Br)cc1)(C3)C2	8	2	35	72*	7	31	.
CCc1ccc(NC(=O)CSc2ccc(-c3ccccn3)nn2)cc1	-26	-29	-2	71*	86*	45*	73*
CC(C)c1nc2sc3c(NCc4ccccc4)ncnc3c2c2c1COC(C)(C)C2	-6	12	-9	18	-5	.	.
CCN1C(=O)/C(=C2/Sc3ccc(OC)cc3N2C)SC1=Nc1cccc(O)c1	19	-2	-13	97*	18	32	.
COC(=O)c1ccc2[nH]c3cccc(/C(=C/c4ccccc4)c4ccccc4)c3c2c1	-5	-5	-5	66*	109*	11	.
CC(C)N1CCC(N2CCN(C/C=C/c3ccccc3)CC2CCO)CC1 (centres undefined)	-1	14	1	3	-3	.	.
COc1ccc(N2C(=O)N3[C@H](c4cccc(C)c4)[C@@H]4C(=O)N(Cc5ccccc5)C(=O)[C@@H]4[C@]3(Cc3ccccc3)C2=O)cc1	-13	8	-2	70*	9	80*	36
O=C(Nc1nc2cc3c(cc2s1)OCCO3)C1=COCCO1	4	49	37	87*	20	83*	39*
SMILES	697 NFkB inh	Gli-Sufu antag	Jurkat NFkB inh	Mdm2-MdmX inh	Beta cell apopt	Mdm2 MdmX conf	Full FLuc ctr
CCn1c(=O)cc(OCC(=O)N2CCCC2)c2ccccc21	16	6	-14	25	3	.	.
CC(C)NC(=O)N(C)C[C@H]1Oc2ccc(NS(=O)(=O)c3cn(C)cn3)cc2C(=O)N([C@H](C)CO)C[C@@H]1C	10	-9	8	-39	2	.	.
Cc1cc(C)c2c(N)c(C(=O)c3ccc(Cl)cc3Cl)sc2n1	-1	12	1	70*	16	75*	60*
COC(=O)c1cc(=O)n(Cc2ccc(OC)c(OC)c2)c(=Nc2ccc(F)cc2)s1	5	22	7	76*	-15	33	98*
CN(C(=O)Nc1ccc(Cl)cc1Cl)[C@H]1c2cc(Br)ccc2OC[C@H]1CO	-23	7	-12	19	4	.	.
O=C1N/C(=N\N=C\c2cccs2)SC1Cc1ccc(Cl)cc1Cl (centres undefined)	-16	-4	9	74*	-5	51*	70*
COc1ccc2c(c1OC)C(=O)O[C@@H]2[C@H]1c2c(cc3c(c2OC)OCO3)CCN1C	-4	-3	4	-14	-5	.	.
CC(=O)c1ccc(-n2nncc2C(C)(C)C)cc1	4	3	8	-8	-10	.	.
COC1CCCN(Cc2cn(C)nc2-c2ccc(Oc3ccccc3)cc2)C1 (centres undefined)	-14	2	-9	6	-1	.	.
N#CCCN(Cc1cccs1)C(=O)Nc1ccc(F)cc1	-6	7	18	4	-5	.	.
COc1cc(/C=C2/C(=O)N(C)C(=S)N2C)ccc1OCc1cccc(F)c1	6	-2	-1	88*	0	24	.
COc1ccc(-c2cc3ccccc3oc2=O)cc1NC(=S)NC(=O)c1ccc2c(c1)OCCO2	-68	6	-62	88*	47	-35	.
CC(C)C[C@H](NC(=O)c1[nH]cnc1C(=O)N[C@@H](C)c1ccccc1)C(=O)OCc1ccccc1	-23	3	-7	51*	-1	21	.
O=C(N/N=C/c1ccccc1C(=O)O)c1cccc(S(=O)(=O)N2CCCCC2)c1	-6	-2	-13	16	4	.	.
O=C(CSc1nncs1)Nc1ccc2[nH]c(=O)[nH]c2c1	16	-7	4	5	.	.	.
O=C(C1CCN(Cc2ccc(F)cc2)CC1)N(CCO)Cc1ccccc1	-2	5	-9	-18	0	.	.

From PubChem
